Reference: PubChem BioAssay AID651636 (Sanford-Burnham Center for Chemical Genomics, 2012)
Values joined by “and” are separate entries in the source; they are usually repeats but may differ in a detail not shown here. Identical values can stand only once. Screen size: about 360,000 compounds; about 3,000 (0.83%) were called active. Rule as the data show it: active = inhibition above about 38%; inactive = the rest. What follows is part of a selection rich in actives, with near analogues and random picks from the rest.

Each compound was assayed against G-protein coupled receptor 183 (Homo sapiens) (UniProt P32249) (assay: EBI2 receptor antagonists, beta-arrestin recruitment, primary screen, cell-based, luminescence, 7a,25-OHC stimulation, uHTS (AID 651636;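 also: enzyme fragment complementation signal reports receptor beta-arrestin coupling in cells; 0% = agonist plus DMSO wells and 100% = wells without agonist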)). Conditions: 7a,25-OHC stimulated, at 5 µM, active compounds read high.
Chain of G-protein coupled receptor 183 (Homo sapiens) (P32249 whole entry, looked up, the tested form may be a part): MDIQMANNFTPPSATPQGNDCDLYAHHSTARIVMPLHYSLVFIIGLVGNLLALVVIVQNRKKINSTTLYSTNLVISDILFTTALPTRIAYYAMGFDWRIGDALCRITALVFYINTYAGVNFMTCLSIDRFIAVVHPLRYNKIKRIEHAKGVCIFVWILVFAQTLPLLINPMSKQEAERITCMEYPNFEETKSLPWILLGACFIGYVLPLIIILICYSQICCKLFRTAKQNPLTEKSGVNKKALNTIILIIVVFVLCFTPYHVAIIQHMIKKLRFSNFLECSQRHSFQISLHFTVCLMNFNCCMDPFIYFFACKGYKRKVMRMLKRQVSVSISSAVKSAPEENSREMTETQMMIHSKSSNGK

| SMILES | inhibition |
| --- | --- |
| CCC(=C/c1sc2ccc3ccccc3c2[n+]1C)/C=C1\Sc2ccc3ccccc3c2N1C | 1.97% (inactive) |
| O=C(NCCN1C(=O)S/C(=C\c2cccnc2)C1=O)c1ccc(S(=O)(=O)N2CCCC2)cc1 | -1.14% (inactive) |
| COc1cccc(CNC(=O)C2CCN(S(=O)(=O)c3cccc4cccnc34)CC2)c1 | -6.22% (inactive) |
| O=[N+]([O-])c1c(NCCO)cc(Sc2nc3ccccc3s2)c2nonc12 | 51.4% (active) |
| CCCC1CCC(=NNC(=S)NCCc2ccccc2)CC1 (centres undefined) | 66.9% (active) |
| COc1ccccc1NC(=O)CSc1nnc(Cc2cccn2C)n1-c1ccc(F)cc1 | 9.51% (inactive) |
| Nc1ccn(CC(=O)N2CCN(c3ccccn3)CC2)c(=O)n1 | -9.67% (inactive) |
| CN1CCN(c2ccccc2NC(=O)COc2ccc(C3CCCCC3)cc2)CC1 | 22.8% (inactive) |
| Cn1cc[n+](C)c1COc1ccc(C=O)cc1 | -3.22% (inactive) |
| COc1ccc(/C=N/N=C/c2c[nH]c(=O)c(C#N)c2Nc2ccccc2)cc1 | 90.2% (active) |
| O=C(NCCC1CCCCN1S(=O)(=O)c1ccc(Cl)cc1)C(=O)NCc1ccco1 (centres undefined) | 2.6% (inactive) |
| CCCCn1nnnc1C(c1ccccc1)N1CCN(c2ccccc2OC)CC1 (centres undefined) | 1.91% (inactive) |
| CCOC(=O)[C@]12CCCC=C1N(CCC1=CCCCC1)C(=O)[C@H](CC(=O)N1CCN(C(=O)c3ccco3)CC1)C2 | -0.759% (inactive) |
| CC(C)(C)c1cc(CN2CCN(CCC#N)CC2)cc(C(C)(C)C)c1O | 1.34% (inactive) |
| O=C(CN1CCN(S(=O)(=O)c2ccc(Cl)s2)CC1)NCc1ccc(Cl)cc1 | 15.5% (inactive) |
| O=C(NCCNc1ccc([N+](=O)[O-])cc1Cl)c1ccccc1F | -4.29% (inactive) |
| CC1CCCCC1NC(=O)/C(C#N)=C/C=C/c1ccccc1[N+](=O)[O-] (centres undefined) | 8.62% (inactive) |
| CCOC(=O)c1nn(-c2cccc(C)c2)cc1C(=O)c1ccccc1 | 11% (inactive) |
| CC1(C(=O)Nc2ccc3c(c2)OCCO3)CCN1C(=O)Cc1cc(F)ccc1F (centres undefined) | -9.9% (inactive) |
| CC(C)C(=O)N1CCN(CCN=CC2=C(O)CC(c3ccco3)CC2=O)CC1 (centres undefined) | -2.69% (inactive) and -8.63% (inactive) |
| COC(=O)c1cccc([N+](=O)[O-])c1CS(=O)(=O)c1ccc(C)cc1 | -6.03% (inactive) |
| Cc1nn(C)cc1/C=C1\CCC/C(=C\c2cn(C)nc2C)C1=O | 6.14% (inactive) |
| Cc1ccc(C(=O)c2coc3ccc(O)c(CN(C)C)c23)cc1 | -7.39% (inactive) |

| SMILES | inhibition |
| --- | --- |
| Cc1ccc(S(=O)(=O)N2CC3C(=O)C[C@@H](c4ccccc4Cl)N(S(=O)(=O)c4ccc(C)cc4)C3CC2c2ccccc2)cc1 (some centres undefined) | 17% (inactive) |
| Cc1c(NC(=O)C(C)OC(=O)c2cc3c4ccccc4n(C)c3s2)c(=O)n(-c2ccccc2)n1C (centres undefined) | -12.7% (inactive) |
| COc1ccc(N2C(=O)C(O)C2c2ccc(C)cc2)cc1 (centres undefined) | -10.7% (inactive) |
| COc1cc(/C=C(\C#N)C(=O)Nc2ccc3ccccc3c2)c([N+](=O)[O-])cc1OC | 49.6% (active) |
| COc1ccc(CCNC(=O)CN(c2ccccc2)S(=O)(=O)c2ccccc2)cc1 | -2.04% (inactive) |
| CCc1ccc(Nc2ncc3c(n2)CC(c2ccco2)CC3=O)cc1 (centres undefined) | 14.2% (inactive) |
| COc1ccc(S(=O)(=O)N(C)C[C@H]2Oc3c(NC(=O)Nc4ccc5c(c4)OCO5)cccc3C(=O)N([C@H](C)CO)C[C@@H]2C)cc1 | 5.07% (inactive) |
| O=S1(=O)CC(N2CCN(CCO)CC2)CN1Cc1cn(Cc2cccc(Cl)c2)nn1 (centres undefined) | -6.79% (inactive) |
| C/C=C/C=C/C(=O)OCC(=O)Nc1ccc(Cl)cc1 | 1.78% (inactive) |
| CC(C)(C)C1CCC(=NNC(=O)c2ccc(Br)o2)CC1 (centres undefined) | -9.46% (inactive) |
| CCOc1ccc(CN(Cc2ccco2)S(=O)(=O)c2ccc(-n3cnnn3)c(OC)c2)cc1 | 50.9% (active) |
| Cc1ccc2c(C)c(C(=O)N3CCN(c4ccncc4)CC3)oc2c1C | 1.76% (inactive) |
| CC(=O)c1ccc(S(=O)(=O)Nc2ccc(-c3ccc4nncn4n3)cc2)cc1 | 6.72% (inactive) |
| CCCCCCCCN1C(=O)[C@H](CC(=O)NCC23CC4CC(CC(C4)C2)C3)C[C@@]2(C(=O)OC)CCCCC=C12 | 8.12% (inactive) |
| Cc1ccc(O/C=C2\OC(=O)c3ccccc32)cc1 | 55.5% (active) |
| COc1ccccc1N1CCN(C(=O)c2cc(=O)c3cc(C)ccc3o2)CC1 | 93.3% (active) |
| COc1ccc(-n2cc(-c3ccccc3)c3c(=S)nc[nH]c32)cc1 | 14.3% (inactive) |
| O=C(CCNS(=O)(=O)c1ccccc1)NCCCc1ccccc1 | -0.453% (inactive) |
| CCN(CC)c1ccc(/C=N/Nc2nc(C)cc(C)n2)c(O)c1 | 42.4% (active) |
| Cc1noc(C)c1-c1ccc(C(=O)NCc2ccncc2)c2occc12 | -22.7% (inactive) |
| CCCOC(=O)c1c(NC(=O)c2cnn3c2NC(c2ccccc2)CC3C(F)(F)F)sc2c1CCCC2 (centres undefined) | -7.48% (inactive) |
| CCn1c(N)c(Br)c(=O)[nH]c1=O | -5.96% (inactive) |
| CSCCC(c1nnnn1Cc1ccccc1)N1CCN(C/C=C/c2ccccc2)CC1 (centres undefined) | 19.1% (inactive) |

| SMILES | inhibition |
| --- | --- |
| C=CCn1c(C(C)NC(=O)CC)nc2ccccc21 (centres undefined) | -24.2% (inactive) |
| CCc1ccccc1NC(=O)c1ccc2c(c1)CCN2S(C)(=O)=O | -1.7% (inactive) |
| COc1ccc(N2CCN(Cc3ccc(Br)s3)CC2)cc1 | -1.05% (inactive) |
| COC(=O)C1CCN(C(=O)NC2CC(=O)N(c3ccc4c(c3)OCCO4)C2)CC1 (centres undefined) | 8.78% (inactive) |
| CC1Oc2ccccc2N(Cc2cccnc2)C1=O (centres undefined) | 2.36% (inactive) |
| COC(=O)c1ccc(NC(=O)CSc2nnc(Cc3cccn3C)n2-c2ccc(F)cc2)cc1 | -2.09% (inactive) |
| Cc1ccc(S(=O)(=O)NCCNC(C)c2ccc(Br)cc2)cc1 (centres undefined) | 43.7% (active) |
| CCC(=O)Nc1ccccc1C(=O)N1CCN(Cc2ccccc2)CC1 | -10.6% (inactive) |
| COc1cc2c(cc1OC)CC1(CCCCC1)N=C2 | 7.31% (inactive) |
| O=C(c1cc2ccccc2s1)N1CCN(c2ccccn2)CC1 | 60.8% (active) |
| Cc1cccc2cc3c(N)c(C(=O)N4CCCc5ccccc54)sc3nc12 | 76.1% (active) |
| O=C(c1ccccc1Oc1ccccc1)N1CCN(c2ccc(F)cc2)CC1 | 7.76% (inactive) |
| O=C(O)/C=C/C(=O)NNc1ccc([N+](=O)[O-])cc1 | -16.6% (inactive) |
| CCOc1nc(-c2ccc(OC)cc2)ccc1-c1noc(-c2cc(OC)c(OC)c(OC)c2)n1 | 49.3% (active) |
| O=C1NC(c2ccccc2)Cc2ccncc21 (centres undefined) | -15.8% (inactive) |
| CCOc1ccc(C(C)=O)cc1COC(=O)CNC(=O)c1cccs1 | 4.34% (inactive) |
| O=C(c1ccc(-n2cnnn2)cc1)N1CCN(C(c2ccccc2)c2ccccc2)CC1 | 79% (active) |
| O=C(/C=C/c1cccc(C(F)(F)F)c1)N1CCN(c2ccccn2)CC1 | 55% (active) |
| Cc1cc(C)cc(N(CC(=O)NCCSCc2ccco2)S(C)(=O)=O)c1 | 3.14% (inactive) |
| c1ccc(-c2cnc(CN3CCN(c4ccccc4)CC3)o2)cc1 | 3.15% (inactive) |
| O=C(NCc1ccc(Cl)cc1)C(=O)NCC1CCCN1S(=O)(=O)c1cccs1 (centres undefined) | -11.1% (inactive) |
| COc1ccc(-n2c(Cc3cccn3C)nnc2SCC(=O)Nc2cc(C)cc(C)c2)cc1 | 49.5% (active) |
| COc1ccc(NC(=O)N2CCC(Cc3ccccc3)CC2)cc1 | 65.5% (active) |

| SMILES | inhibition |
| --- | --- |
| Cc1ccc([N+](=O)[O-])cc1S(=O)(=O)N1CCCN(C)CC1 | -7.92% (inactive) |
| CN1CCCN(S(=O)(=O)c2ccc3c(c2)OCCO3)CC1 | -1.61% (inactive) |
| CCCCn1nnnc1C(c1cccc(OC)c1OC)N1CCN(C/C=C/c2ccccc2)CC1 (centres undefined) | 24.9% (inactive) |
| O=S(=O)(c1ccc(Sc2nnc3ccccn23)nc1)N1CCOCC1 | -9.4% (inactive) |
| CCOc1ccc(C(C)=O)cc1COC(=O)c1cnc(Cl)c(Cl)c1 | 43.3% (active) |
| Cc1onc(-c2ccccc2Cl)c1C(=O)N(Cc1ccc(N(C)C)cc1)C(C)C | 1.77% (inactive) |
| CN(C)C(=S)N=c1ssc(=S)n1Cc1ccco1 | -5.43% (inactive) |
| CCN(CC)CCNc1nc(-c2ccc(OC(F)F)cc2)c(C)s1 | 7.54% (inactive) |
| COc1cccc(NC(=O)CS(=O)(=O)c2cn(CC(=O)N3CCOCC3)c3ccccc23)c1 | 3.35% (inactive) |
| O=C(COc1ccc2ccccc2c1)N1CCN(C(=O)c2cccs2)CC1 | 79.7% (active) |
| CCCn1c(NC(=O)C23CC4CC(CC(O)(C4)C2)C3)nc2ccccc21 | -9.2% (inactive) |
| OC[C@@H]1CN(Cc2ccncc2)C[C@H](n2cnc3c(N4CCN(c5ccccc5)CC4)ncnc32)O1 | 13.5% (inactive) |
| CCc1ccccc1NC(=O)NCCN1CCCCC1 | 4.39% (inactive) |
| Cc1cccc(-c2nc3c(c(SCC(=O)N4CCOCC4)n2)CCCC3)c1 | 4.2% (inactive) |
| CC(=O)Nc1ccc(SCC(=O)Nc2ccccc2Oc2ccccc2)cc1 | 6.4% (inactive) |
| Cc1cc(C)cc(NC(=O)COc2coc(CN3CCN(c4ccccc4)CC3)cc2=O)c1 | -4.06% (inactive) |
| CCOc1cccc(OCCCOc2cccc3cccnc23)c1 | 4.1% (inactive) |
| CC(NC(=S)NC1CCCCC1)C(c1ccccc1)N1CCOCC1 (centres undefined) | -1.91% (inactive) |
| Cc1cc(OCCOc2cccc3cccnc23)c(C)cc1Cl | 46.6% (active) |
| O=c1[nH]c(CN2CCN(S(=O)(=O)c3ccc4c(c3)OCCO4)CC2)nc2sc3c(c12)CCCC3 | 38.3% (active) |
